Measurements published in PubChem BioAssay (NCI).
Compounds without any hit were thinned out: in the full panel of roughly 83,000, 20% have a hit.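 Method: cells in 96-well plates; compound added at one concentration; 48 h incubation; percent growth measured; values under 10 scored active.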 The source made the active and inactive calls.

Tests used:
Assay in all cases: NCI-60 one-dose screen, 48 h (100 = growth as untreated, 0 = no growth, -100 = all killed)
Settings in all cases: 10 µM
NCI-H23 lung = system: NCI-H23 lung
NCI-H226 lung = system: NCI-H226 lung
NCI-H322M lung = system: NCI-H322M lung
HOP-62 NSCLC = system: HOP-62 NSCLC
NCI-H460 lung = system: NCI-H460 lung
NCI-H522 lung = system: NCI-H522 lung
A549/ATCC NSCLC = system: A549/ATCC NSCLC
786-0 renal = system: 786-0 renal
COLO 205 colon = system: COLO 205 colon
DU-145 prostate = system: DU-145 prostate
K-562 leukemia = system: K-562 leukemia
MALME-3M melanoma = system: MALME-3M melanoma
MDA-MB-231 breast = system: MDA-MB-231 breast
RXF 393 renal = system: RXF 393 renal
SF-295 CNS = system: SF-295 CNS
SF-539 CNS = system: SF-539 CNS
UACC-257 melanoma = system: UACC-257 melanoma
M14 melanoma = system: M14 melanoma
HCT-15 colon = system: HCT-15 colon
SF-268 CNS = system: SF-268 CNS

Measured: growth

COc1ccc(-c2nnc(-c3c(-c4ccccc4)nc4ncccn34)o2)cc1OC
inactive: NCI-H23 lung 97.2% | NCI-H226 lung 93.2% | NCI-H322M lung 94.2% | HOP-62 NSCLC 84.6% | NCI-H460 lung 107% | NCI-H522 lung 94.2% | A549/ATCC NSCLC 96% | 786-0 renal 102% | COLO 205 colon 100% | DU-145 prostate 109% | K-562 leukemia 88.8% | MALME-3M melanoma 121% | MDA-MB-231 breast 91.3% | RXF 393 renal 98.3% | SF-295 CNS 101% | SF-539 CNS 94.5% | UACC-257 melanoma 96.7% | M14 melanoma 119% | HCT-15 colon 100%

Cc1nc2oc3ccccc3c(=O)c2cc1C(=O)NCc1ccccc1
inactive: NCI-H23 lung 85.9% | NCI-H226 lung 105% | NCI-H322M lung 76.2% | HOP-62 NSCLC 90.5% | NCI-H460 lung 32.2% | NCI-H522 lung 86.4% | A549/ATCC NSCLC 68.9% | 786-0 renal 61.5% | COLO 205 colon 39.9% | DU-145 prostate 77% | K-562 leukemia 13.1% | MDA-MB-231 breast 87.9% | RXF 393 renal 113% | SF-268 CNS 83% | SF-295 CNS 43.2% | SF-539 CNS 93.4% | UACC-257 melanoma 68.1% | M14 melanoma 45.9% | HCT-15 colon 70.2%

Cc1ccc2oc3nc(C)c(C(=O)NCc4ccccc4)cc3c(=O)c2c1
inactive: NCI-H23 lung 83.8% | NCI-H226 lung 104% | NCI-H322M lung 76.8% | HOP-62 NSCLC 100% | NCI-H460 lung 41.4% | NCI-H522 lung 76.7% | A549/ATCC NSCLC 73.5% | 786-0 renal 55.6% | COLO 205 colon 23.8% | DU-145 prostate 86.9% | K-562 leukemia 18.4% | MDA-MB-231 breast 88.8% | RXF 393 renal 120% | SF-268 CNS 95.3% | SF-295 CNS 41.9% | SF-539 CNS 99.3% | UACC-257 melanoma 69.2% | M14 melanoma 29% | HCT-15 colon 78.8%

CCCCCCCCCCCC[n+]1ccc(C(N)=O)cc1
active: NCI-H522 lung 4.75% | COLO 205 colon -73% | K-562 leukemia 7.8% | RXF 393 renal -23.4% | SF-539 CNS 8.16%
inactive: NCI-H23 lung 23.5% | NCI-H226 lung 35% | NCI-H322M lung 88.7% | HOP-62 NSCLC 33.7% | NCI-H460 lung 16.8% | A549/ATCC NSCLC 73.7% | 786-0 renal 40% | DU-145 prostate 43% | MDA-MB-231 breast 28.4% | SF-268 CNS 22.1% | SF-295 CNS 33.6% | UACC-257 melanoma 29.6% | M14 melanoma 10.8% | HCT-15 colon 87.3%

COc1cc2c(cc1OC)N(CCO)C1=C(C(=O)OC1)C2c1ccc(Cl)c(Cl)c1 (stereo not given)
inactive: NCI-H23 lung 104% | NCI-H226 lung 103% | NCI-H322M lung 95.2% | HOP-62 NSCLC 98% | NCI-H460 lung 104% | NCI-H522 lung 77.4% | A549/ATCC NSCLC 98.6% | 786-0 renal 93.5% | COLO 205 colon 116% | DU-145 prostate 109% | K-562 leukemia 88.7% | MDA-MB-231 breast 96.8% | RXF 393 renal 97.8% | SF-268 CNS 100% | SF-295 CNS 103% | SF-539 CNS 99.3% | UACC-257 melanoma 103% | M14 melanoma 112% | HCT-15 colon 98.2%

Cn1c(C(N)=O)cc2c1-c1nc(Nc3ccccc3)ncc1CCC2
active: RXF 393 renal 3.67%
inactive: NCI-H23 lung 52% | NCI-H226 lung 38.1% | NCI-H322M lung 46.6% | HOP-62 NSCLC 38.8% | NCI-H460 lung 37.6% | NCI-H522 lung 33.5% | A549/ATCC NSCLC 31.1% | 786-0 renal 49.9% | COLO 205 colon 59.8% | DU-145 prostate 55.5% | K-562 leukemia 49.8% | MDA-MB-231 breast 38.1% | SF-268 CNS 47.8% | SF-295 CNS 60.6% | SF-539 CNS 35.5% | UACC-257 melanoma 74.3% | M14 melanoma 45.5% | HCT-15 colon 34.6%

CCN1CCC(CCOC)(CN2c3ccccc3Sc3ccc(Cl)cc32)C1 (stereo not given)
inactive: NCI-H23 lung 63.5% | NCI-H226 lung 73.9% | NCI-H322M lung 65.7% | HOP-62 NSCLC 58.3% | NCI-H460 lung 24.1% | NCI-H522 lung 65.1% | A549/ATCC NSCLC 61.1% | 786-0 renal 48.7% | COLO 205 colon 40% | DU-145 prostate 69.5% | MDA-MB-231 breast 35% | RXF 393 renal 37.3% | SF-268 CNS 63.3% | SF-295 CNS 72.4% | SF-539 CNS 78% | UACC-257 melanoma 24.6% | HCT-15 colon 49.1%
active: K-562 leukemia -15.2% | M14 melanoma -65.9%

Cc1ncc(-c2ccoc2)c(NC2CCCCCC2)n1
inactive: NCI-H23 lung 97.9% | NCI-H226 lung 103% | NCI-H322M lung 80.7% | HOP-62 NSCLC 102% | NCI-H460 lung 106% | NCI-H522 lung 82.8% | A549/ATCC NSCLC 101% | 786-0 renal 99.2% | COLO 205 colon 106% | DU-145 prostate 110% | K-562 leukemia 106% | MDA-MB-231 breast 108% | RXF 393 renal 113% | SF-268 CNS 98.9% | SF-295 CNS 102% | SF-539 CNS 110% | UACC-257 melanoma 96.4% | M14 melanoma 101% | HCT-15 colon 103%

O=C(CCCCC[P+](c1ccccc1)(c1ccccc1)c1ccccc1)NC(COC(=O)C(Cl)Cl)(COC(=O)C(Cl)Cl)COC(=O)C(Cl)Cl
inactive: NCI-H23 lung 108% | NCI-H226 lung 102% | NCI-H322M lung 99.5% | HOP-62 NSCLC 96.1% | NCI-H460 lung 106% | NCI-H522 lung 126% | A549/ATCC NSCLC 96.5% | 786-0 renal 99.6% | COLO 205 colon 98.1% | DU-145 prostate 114% | K-562 leukemia 98.2% | MDA-MB-231 breast 111% | RXF 393 renal 101% | SF-268 CNS 103% | SF-295 CNS 99% | SF-539 CNS 107% | UACC-257 melanoma 97.5% | M14 melanoma 102% | HCT-15 colon 99%

O=C1OCC2=C1C(c1ccc(Cl)c(Cl)c1)c1cc3c(cc1N2CCO)OCCO3 (stereo not given)
active: NCI-H460 lung 6.2% | NCI-H522 lung -26.7% | COLO 205 colon -11.9% | DU-145 prostate 6.74% | RXF 393 renal 8.18% | SF-295 CNS -12.8% | SF-539 CNS 2.76%
inactive: NCI-H23 lung 32.5% | NCI-H226 lung 25.4% | NCI-H322M lung 37.3% | HOP-62 NSCLC 34.1% | A549/ATCC NSCLC 22.6% | 786-0 renal 25.7% | K-562 leukemia 17.8% | MDA-MB-231 breast 26.6% | SF-268 CNS 43.1% | UACC-257 melanoma 59.9% | M14 melanoma 12.4% | HCT-15 colon 18.3%
